Assay results from the supplement of paper PMC11732987, “Enantioselective OTUD7B fragment discovery through chemoproteomics screening and high-throughput optimisation” (Communications Chemistry, 2025).

How the values were obtained:
Assay in all cases: log2 ratio of Biotin-Ahx-Ub-VS probe labelling (fragment/DMSO); higher = less target engagement (more negative = stronger competition), active = hit call of the paper (q ≤ 0.05, log2 ratio ≤ -1)
Details in all cases: compound concentration: 200 uM; treatment time: 3 h
[1] = target: T1, USP19 (UniProt O94966)
T1 sequence (whole entry): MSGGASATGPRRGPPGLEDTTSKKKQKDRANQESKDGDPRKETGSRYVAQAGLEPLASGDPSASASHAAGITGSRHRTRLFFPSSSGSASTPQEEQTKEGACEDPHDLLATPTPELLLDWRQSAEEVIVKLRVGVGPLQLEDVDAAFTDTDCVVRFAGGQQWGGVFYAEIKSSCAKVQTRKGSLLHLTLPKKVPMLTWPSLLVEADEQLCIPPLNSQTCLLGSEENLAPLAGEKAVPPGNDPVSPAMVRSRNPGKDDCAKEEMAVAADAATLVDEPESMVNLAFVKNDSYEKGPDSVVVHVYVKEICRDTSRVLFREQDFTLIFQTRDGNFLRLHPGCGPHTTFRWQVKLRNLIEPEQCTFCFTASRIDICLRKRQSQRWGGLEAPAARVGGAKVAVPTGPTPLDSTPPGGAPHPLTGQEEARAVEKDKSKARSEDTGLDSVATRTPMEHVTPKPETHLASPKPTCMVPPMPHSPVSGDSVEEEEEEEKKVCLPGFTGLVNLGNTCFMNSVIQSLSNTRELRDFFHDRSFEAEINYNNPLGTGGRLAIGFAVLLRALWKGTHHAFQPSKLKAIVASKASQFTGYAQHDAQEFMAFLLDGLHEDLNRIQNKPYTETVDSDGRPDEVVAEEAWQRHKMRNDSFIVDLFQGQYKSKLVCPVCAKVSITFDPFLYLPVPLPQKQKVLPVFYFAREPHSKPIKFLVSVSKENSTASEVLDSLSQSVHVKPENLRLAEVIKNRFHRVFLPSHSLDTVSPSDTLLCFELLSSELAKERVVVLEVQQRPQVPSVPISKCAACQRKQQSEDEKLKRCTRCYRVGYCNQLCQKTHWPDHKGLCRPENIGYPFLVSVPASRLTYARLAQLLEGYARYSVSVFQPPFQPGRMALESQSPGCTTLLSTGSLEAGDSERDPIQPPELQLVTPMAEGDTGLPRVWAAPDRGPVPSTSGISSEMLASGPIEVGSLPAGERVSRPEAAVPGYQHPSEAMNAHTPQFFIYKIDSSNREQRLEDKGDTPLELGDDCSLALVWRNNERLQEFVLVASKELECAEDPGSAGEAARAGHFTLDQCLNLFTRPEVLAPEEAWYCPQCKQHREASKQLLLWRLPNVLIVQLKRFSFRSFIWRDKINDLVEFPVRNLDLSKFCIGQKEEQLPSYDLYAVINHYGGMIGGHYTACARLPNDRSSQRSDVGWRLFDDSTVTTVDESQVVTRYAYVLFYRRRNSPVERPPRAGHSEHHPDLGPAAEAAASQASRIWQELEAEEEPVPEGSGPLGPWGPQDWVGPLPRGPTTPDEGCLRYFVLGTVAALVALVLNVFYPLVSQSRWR
Outline: (§1)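 HEK293T lysate, 495 µg per sample in Tris/CHAPS/IGEPAL buffer with protease inhibitors, was treated in triplicate with fragment at 200 µM or vehicle for 3 h and then with Biotin-Ahx-Ub-VS at 0.5 µM final for 1 h. Labelled DUBs were NeutrAvidin-enriched, digested with LysC and trypsin, and run by diaPASEF LC-MS/MS. Spectronaut label-free quantities were global-median-normalised, and values are average log2 fragment/vehicle ratios by unpaired t-test on proteins with ≥2 unique peptides.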

[2] = target: T2, USP22 (UniProt Q9UPT9)
T2 sequence (whole entry): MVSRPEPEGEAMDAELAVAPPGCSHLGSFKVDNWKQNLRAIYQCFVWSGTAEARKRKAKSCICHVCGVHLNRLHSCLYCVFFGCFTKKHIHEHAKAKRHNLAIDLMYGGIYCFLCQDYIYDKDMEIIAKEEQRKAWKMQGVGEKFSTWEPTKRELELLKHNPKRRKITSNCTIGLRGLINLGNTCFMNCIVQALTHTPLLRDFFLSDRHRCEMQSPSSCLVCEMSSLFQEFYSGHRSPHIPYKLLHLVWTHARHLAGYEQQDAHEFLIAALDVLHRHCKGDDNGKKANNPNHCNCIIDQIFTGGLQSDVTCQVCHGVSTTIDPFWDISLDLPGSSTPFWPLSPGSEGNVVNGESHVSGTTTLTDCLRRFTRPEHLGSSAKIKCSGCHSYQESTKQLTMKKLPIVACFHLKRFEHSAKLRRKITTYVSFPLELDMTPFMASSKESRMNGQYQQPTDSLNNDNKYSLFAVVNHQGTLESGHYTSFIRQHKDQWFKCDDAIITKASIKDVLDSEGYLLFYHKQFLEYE
Outline: as §1

[3] = target: USP24 (UniProt Q9UPU5)
Sequence of USP24 (Q9UPU5 whole entry): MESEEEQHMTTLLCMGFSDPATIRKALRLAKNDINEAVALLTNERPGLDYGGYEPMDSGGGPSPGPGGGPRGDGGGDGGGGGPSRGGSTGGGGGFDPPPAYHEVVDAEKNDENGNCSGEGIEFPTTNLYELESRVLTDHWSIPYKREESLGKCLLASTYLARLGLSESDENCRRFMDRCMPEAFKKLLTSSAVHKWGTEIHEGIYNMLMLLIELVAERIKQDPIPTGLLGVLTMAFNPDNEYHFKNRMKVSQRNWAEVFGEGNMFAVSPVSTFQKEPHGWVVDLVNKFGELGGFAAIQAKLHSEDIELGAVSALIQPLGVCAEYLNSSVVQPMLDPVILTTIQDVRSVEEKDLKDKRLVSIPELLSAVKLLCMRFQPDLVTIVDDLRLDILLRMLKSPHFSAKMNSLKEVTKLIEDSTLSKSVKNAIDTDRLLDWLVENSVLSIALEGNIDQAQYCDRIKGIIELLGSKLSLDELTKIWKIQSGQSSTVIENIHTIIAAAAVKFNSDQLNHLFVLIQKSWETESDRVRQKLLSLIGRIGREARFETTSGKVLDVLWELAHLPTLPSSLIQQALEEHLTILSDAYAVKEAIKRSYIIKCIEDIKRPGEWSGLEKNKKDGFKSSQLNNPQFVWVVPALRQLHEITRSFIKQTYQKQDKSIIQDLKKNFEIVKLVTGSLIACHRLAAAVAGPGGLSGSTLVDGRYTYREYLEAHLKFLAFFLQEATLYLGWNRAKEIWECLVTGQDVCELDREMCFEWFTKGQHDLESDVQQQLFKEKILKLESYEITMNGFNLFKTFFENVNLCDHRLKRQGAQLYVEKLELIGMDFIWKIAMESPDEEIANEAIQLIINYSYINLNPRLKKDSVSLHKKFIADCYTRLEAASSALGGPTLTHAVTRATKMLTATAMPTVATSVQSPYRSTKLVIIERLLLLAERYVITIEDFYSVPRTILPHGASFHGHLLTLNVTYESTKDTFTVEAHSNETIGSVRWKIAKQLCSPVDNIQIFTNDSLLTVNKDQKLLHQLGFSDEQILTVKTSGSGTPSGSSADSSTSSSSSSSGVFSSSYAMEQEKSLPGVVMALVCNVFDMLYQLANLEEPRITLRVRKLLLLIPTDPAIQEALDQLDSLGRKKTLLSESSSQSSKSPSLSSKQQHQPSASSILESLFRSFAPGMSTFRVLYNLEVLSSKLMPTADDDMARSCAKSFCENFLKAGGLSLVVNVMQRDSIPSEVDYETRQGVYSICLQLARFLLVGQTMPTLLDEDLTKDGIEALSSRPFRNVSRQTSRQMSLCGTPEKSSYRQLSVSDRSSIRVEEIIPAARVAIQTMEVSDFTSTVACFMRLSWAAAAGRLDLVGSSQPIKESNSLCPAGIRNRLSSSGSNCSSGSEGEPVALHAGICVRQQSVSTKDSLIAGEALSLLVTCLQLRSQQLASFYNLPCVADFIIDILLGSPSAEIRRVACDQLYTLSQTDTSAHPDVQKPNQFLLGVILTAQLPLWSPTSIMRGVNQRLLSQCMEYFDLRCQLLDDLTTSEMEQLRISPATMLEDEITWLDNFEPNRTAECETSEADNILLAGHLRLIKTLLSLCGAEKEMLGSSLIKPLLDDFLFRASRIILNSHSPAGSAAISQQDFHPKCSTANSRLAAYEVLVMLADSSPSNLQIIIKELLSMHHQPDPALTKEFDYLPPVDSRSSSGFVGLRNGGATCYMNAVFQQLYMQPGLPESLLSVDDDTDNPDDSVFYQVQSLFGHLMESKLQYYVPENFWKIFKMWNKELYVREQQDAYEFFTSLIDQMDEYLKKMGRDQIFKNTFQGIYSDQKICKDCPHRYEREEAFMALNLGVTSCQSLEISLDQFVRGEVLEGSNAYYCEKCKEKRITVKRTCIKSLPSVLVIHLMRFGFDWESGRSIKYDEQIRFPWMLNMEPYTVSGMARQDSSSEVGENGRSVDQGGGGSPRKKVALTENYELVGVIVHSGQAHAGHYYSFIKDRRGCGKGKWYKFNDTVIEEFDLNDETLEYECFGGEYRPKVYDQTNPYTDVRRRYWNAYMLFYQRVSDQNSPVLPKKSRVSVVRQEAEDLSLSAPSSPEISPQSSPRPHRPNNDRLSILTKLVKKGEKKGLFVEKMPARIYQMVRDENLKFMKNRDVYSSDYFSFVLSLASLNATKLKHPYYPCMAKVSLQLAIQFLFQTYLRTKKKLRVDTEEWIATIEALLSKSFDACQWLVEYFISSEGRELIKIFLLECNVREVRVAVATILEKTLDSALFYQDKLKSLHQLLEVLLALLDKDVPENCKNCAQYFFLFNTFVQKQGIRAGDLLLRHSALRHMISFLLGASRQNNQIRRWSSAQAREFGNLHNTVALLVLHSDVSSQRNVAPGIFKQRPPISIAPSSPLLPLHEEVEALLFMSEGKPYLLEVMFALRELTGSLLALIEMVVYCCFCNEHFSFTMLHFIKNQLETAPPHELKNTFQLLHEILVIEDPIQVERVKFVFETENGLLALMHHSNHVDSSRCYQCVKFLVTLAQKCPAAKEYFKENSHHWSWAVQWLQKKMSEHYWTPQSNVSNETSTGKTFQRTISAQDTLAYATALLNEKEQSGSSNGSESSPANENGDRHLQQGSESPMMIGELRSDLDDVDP
Outline: as §1

[4] = target: T3, USP25 (UniProt Q9UHP3)
T3 sequence (whole entry): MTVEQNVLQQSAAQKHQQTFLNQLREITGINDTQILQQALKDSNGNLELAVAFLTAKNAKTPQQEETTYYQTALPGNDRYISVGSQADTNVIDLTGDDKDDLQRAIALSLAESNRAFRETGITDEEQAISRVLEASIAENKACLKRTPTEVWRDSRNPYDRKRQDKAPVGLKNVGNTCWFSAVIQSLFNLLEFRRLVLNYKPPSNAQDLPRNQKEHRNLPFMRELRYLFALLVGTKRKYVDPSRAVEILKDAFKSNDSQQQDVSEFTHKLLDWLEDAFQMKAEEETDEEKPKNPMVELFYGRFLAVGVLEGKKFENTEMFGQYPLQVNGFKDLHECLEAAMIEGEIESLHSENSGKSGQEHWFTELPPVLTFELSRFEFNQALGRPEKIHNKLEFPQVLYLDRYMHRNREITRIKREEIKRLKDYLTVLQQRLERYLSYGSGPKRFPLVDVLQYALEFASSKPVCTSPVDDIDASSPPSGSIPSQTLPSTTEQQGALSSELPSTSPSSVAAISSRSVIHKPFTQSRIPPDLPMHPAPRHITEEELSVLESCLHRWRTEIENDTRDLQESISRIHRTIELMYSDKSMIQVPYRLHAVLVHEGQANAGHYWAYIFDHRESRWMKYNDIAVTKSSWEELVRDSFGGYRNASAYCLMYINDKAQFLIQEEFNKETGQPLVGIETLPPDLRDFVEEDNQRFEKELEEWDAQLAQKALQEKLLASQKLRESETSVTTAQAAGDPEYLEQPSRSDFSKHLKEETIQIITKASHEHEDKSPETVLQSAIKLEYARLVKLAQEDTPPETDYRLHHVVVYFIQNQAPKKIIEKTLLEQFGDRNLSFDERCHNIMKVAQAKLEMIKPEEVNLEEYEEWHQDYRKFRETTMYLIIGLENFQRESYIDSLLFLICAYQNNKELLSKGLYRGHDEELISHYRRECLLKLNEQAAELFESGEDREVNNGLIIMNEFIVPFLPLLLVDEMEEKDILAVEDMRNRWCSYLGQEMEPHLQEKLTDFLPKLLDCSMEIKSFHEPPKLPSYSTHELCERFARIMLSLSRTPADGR
Outline: as §1

[5] = target: T4, USP28 (UniProt Q96RU2)
T4 sequence (whole entry): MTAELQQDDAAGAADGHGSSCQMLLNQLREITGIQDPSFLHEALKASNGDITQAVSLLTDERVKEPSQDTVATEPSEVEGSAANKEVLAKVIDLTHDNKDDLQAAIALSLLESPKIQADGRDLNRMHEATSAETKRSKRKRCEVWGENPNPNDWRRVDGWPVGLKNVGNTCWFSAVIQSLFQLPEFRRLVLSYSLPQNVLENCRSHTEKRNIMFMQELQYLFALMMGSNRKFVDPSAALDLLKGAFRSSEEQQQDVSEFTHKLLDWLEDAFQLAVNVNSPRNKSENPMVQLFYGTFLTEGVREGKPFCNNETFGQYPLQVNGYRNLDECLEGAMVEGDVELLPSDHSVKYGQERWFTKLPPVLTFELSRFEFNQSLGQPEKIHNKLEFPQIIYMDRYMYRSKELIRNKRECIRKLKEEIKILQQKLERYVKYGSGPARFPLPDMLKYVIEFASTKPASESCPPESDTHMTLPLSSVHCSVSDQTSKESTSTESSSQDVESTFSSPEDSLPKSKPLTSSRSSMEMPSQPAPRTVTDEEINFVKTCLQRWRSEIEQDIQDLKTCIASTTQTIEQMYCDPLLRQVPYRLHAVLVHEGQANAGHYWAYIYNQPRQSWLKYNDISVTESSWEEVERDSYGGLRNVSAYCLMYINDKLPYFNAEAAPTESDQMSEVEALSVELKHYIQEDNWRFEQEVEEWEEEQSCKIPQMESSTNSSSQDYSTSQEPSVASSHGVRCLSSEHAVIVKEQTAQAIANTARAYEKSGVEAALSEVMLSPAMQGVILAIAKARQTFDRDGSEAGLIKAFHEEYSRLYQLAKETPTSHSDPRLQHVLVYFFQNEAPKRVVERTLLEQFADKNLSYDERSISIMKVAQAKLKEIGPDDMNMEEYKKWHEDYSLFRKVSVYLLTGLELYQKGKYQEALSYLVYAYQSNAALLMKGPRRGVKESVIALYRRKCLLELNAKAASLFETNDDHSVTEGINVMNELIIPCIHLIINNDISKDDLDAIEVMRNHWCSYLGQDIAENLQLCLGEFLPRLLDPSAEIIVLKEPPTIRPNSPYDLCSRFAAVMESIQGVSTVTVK
Outline: as §1

Measured: log2 ratio of Biotin-Ahx-Ub-VS probe labelling

Cl.O=C(CCl)N1CCC(Cc2nccs2)C1 (stereo not given)
inactive: [1] -0.32 | [2] 0.0323 | [3] -0.414 | [4] -0.365 | [5] -0.389
